Activity calls are given as the source filed them. How the source made its calls: active means hit-call score of the fitted dose curve at least 0.9, where 1 is the maximum; inactive means score below 0.9.
Read-out: Pyruvate Dehydrogenase Kinase 4 (PDK4), PDK4 (gene 5166)
Experiment: LTEA_HepaRG_PDK4: Life Technologies and Expression Analysis (LTEA) Assay for Pyruvate Dehydrogenase Kinase 4 (PDK4) using HepaRG (AID 2283525)
Conditions: mRNA level, 48 h; actives raise or lower the signal
Method: LTEA_HepaRG is a cell based, multiplexed-readout assay that uses HepaRG, a human liver cell line, with measurements taken at 48 hours after chemical dosing on a 96-well plate.LTEA_HepaRG_PDK4 is one of 102 assay component(s) measured in the LTEA HepaRG cell culture assay. It is a marker of Diseases associated with PDK4 including Platelet Glycoprotein Iv Deficiency and Diabetes Mellitus, Noninsulin-Dependent.Data from the assay component LTEA_HepaRG_PDK4 was analyzed into 1 endpoint. This assay endpoint, LTEA_HepaRG_PDK4, was analyzed with bidirectional fitting relative to DMSO as the negative control and baseline of activity. Using a type of inducible reporter, measures of mRNA induction for gain or loss-of-signal activity can be used to understand regulation of transcription factor activity. To generalize the intended target to other relatable targets, this assay endpoint is annotated to the kinase intended target family, where the subfamily is serine/threonine kinase.
A total of 1060 chemcials from the ToxCast library were tested in eight-point concentration-response experiments. Cell culture and cytotoxicity assays were conducted at Thermo Fisher Scientific's Custom Services facility (Madison, WI). A single lot of human HepaRG cells (Thermo Fisher Scientific, Frederick, MD) was used for the cell culture experiments. 96-well format collagen type I coated plates of human HepaRG cells were prepared using established methods. Briefly, cryopreserved HepaRG cells were thawed, plated at a density of approximately 100,000 cells/well in HepaRG Thaw, Plate, and General Purpose media (HPRG770, Thermo Fisher Scientific), and incubated for 48 hours. 0.5% DMSO was selected as vehicle control to balance the requisite need of DMSO in HepaRG cultures to maintain differentiation (for example, baseline metabolism, proportions of hepatocytes vs. cholangiocytes), while enabling further hepatic receptor pathway activation (for example, PXR and CAR) in response to chemical exposure. 48 hours after plating, the culture medium was replaced with HepaRG Serum-Free Incudtion Media. Cells were exposed to each test chemical in duplicate and maintained in CO2 incubators for another 48 hours. Chemical plates were thawed to room temperature and 200x concentrations of treatment groups were prepared. 8-point conentration-reponse curves were made with the highest exposure at 100 uM, followed by half-log dilutions, all in 0.5% DMSO. Each test plate contained variouse controls, induction positive controls (1mM phenobarbital), cytotoxicity positive controls ([…] aflatoxin B1), vehicle controls (0.5% DMSO), and total lysis controls (0.5% DMSO). Cell morphology images were taken using an Essen IncuCyte FLR automated microscope, with six 96-well plates imaged in about 24 minutes. Images were captured and exported and JPEG files. Spent culture media was transfered to black-well plates for the LDH assay, and remaining media was sorted at -80 C for later use. Cells were treated with RLT buffer and frozen until shipped for gene expression analysis. Total RNA was isolated from the cell suspension in 75 uL of Buffer RLT (Qiagen, Germantown, MD 20874) by Quintiles/Expression Analysis (Durham, NC) using a custom isolation procedure. Total RNA from each plate well was transferred to a preamplification plate. Fluidigm's 96.96 Dynamic ArrayTM (Fluidigm, Amsterdam, the Netherlands) technology was used for gene expression analyses by quantitative reverse transcription polymerase chain reaction (qRT-PCR, performed by Quintiles/Expression Analysis, Durham, NC)89. Standard TaqManTM Assays (Applied Biosystems/ThermoFisher Scientific, Foster City, CA) were used to assess the expression of 93 genes selected based on their selectivity and sensitivity to important hepatic receptors known to be modulated by environmental chemicals; importance in human hepatocyte functionality; and hepatotoxicity. […]

SMILES | outcome | AC50
Clc1cccc(Cl)c1Cl | inactive | –
CC(C)(C)c1ccccc1O | inactive | –
CN(C)C(=S)S | inactive | –
O=C(O)C1(c2ccc3c(c2)OC[C@H](Cc2ccc(-c4ccccc4)cc2)[C@H]3O)CCCC1 | – | 11.4 µM (active)
COc1ccccc1N | inactive | –
N#Cc1cccnc1 | inactive | –
Oc1c(Cl)cc(Cl)cc1Cl | inactive | –
Cc1cc(C)cc(C)c1 | inactive | –
Clc1cccc(Cl)c1 | inactive | –
O=C(N[C@H]1CN2CCC1CC2)c1ccc2c(c1)OCCO2 | inactive | –
CCCCCCCCCCCCc1cccc(S(=O)(=O)O)c1 | inactive | –
Oc1cc(Cl)c(Cl)cc1Cl | inactive | –
CC(C)O.CC(C)O.OCCN(CCO)CCO.OCCN(CCO)CCO.[Ti] | inactive | –
OCCN(CCO)CCO | inactive | –
